40 compounds from PubChem BioAssay (Tox21) can be followed below.

Each structure is given as a SMILES string. Results filed as inconclusive are left out. Calls of active or inactive are those of the source. Calls come from the whole dose curve; as a rule, active = well fitted cell-killing curve with a large enough effect in the repeat runs; inconclusive = weak or mixed curves, or effect the other way; inactive = no such curve, though single readings can be large or run the other way.
% is set by controls: 0 for no effect and ±100 for the full control effect; potency is the fitted concentration of half-maximal effect.

This test can be described thus: Caspase-3/7 induction in CHO-K1 cells by small molecules, qHTS cell viability counter screen (AID 1346979). Note: nearly all actives have a fitted effect of over 35% in size. The settings on record: CellTiter-Fluor fluorescence, 17 h; series mostly up to 92.4 µM; activity change, negative = cytotoxicity: at the top concentration. From the text:
National Center for Advancing Translational Sciences [NCATS]
NIH Chemical Genomics Center [NCGC]
U.S. Environmental Protection Agency [EPA]
National Institutes of Environmental Health Sciences [NIEHS]
National Toxicology Program [NTP]
U.S. Food and Drug Administration [FDA]
Apoptosis is a process of programmed cell death and plays a central role in the development of multicellular organisms. It is a highly regulated process and induces cell death by activating caspases, which are the members of cysteine aspartic acid-specific protease (caspase) family. Caspases involved in apoptosis are classified by their mechanism of action as initiator caspases (caspase-2, -8, -9 and -10) and executioner caspases (caspase-3, -6, and -7). Inhibition of apoptosis results in number of cancers, autoimmune diseases, inflammatory diseases and viral infection. To identify small molecule compounds that induce apoptosis, a homogeneous, luminescent Caspase-Glo 3/7 assay was used. Wild type CHO-K1 cells were used to screen Tox21 libraries for identifying caspase-3/7 activity inducers. Also cytotoxicity of the compounds was tested in parallel by measuring the cell viability using CellTiter-Fluor assay system in the same wells.
Tox21 Assay Protocol Summary:
CHO-K1 cells were dispensed at 1,500 per well in 5uL of culture medium into white solid bottom 1536-well plates (Corning Life Sciences, Corning, NY) using a Multidrop Combi (Thermo Scientific, Waltham, MA) dispenser. The assay plates were incubated at 37 C and 5% CO2 for 5hr, and then 23nL of compounds dissolved in DMSO and positive control were transferred using a Pintool station (Wako, San Diego, CA). The assay plates were incubated at 37C and 5% CO2 for 17hr. For cytotoxicity read, after 16hr incubation at 37C, 1uL CellTiter-Fluor reagent (Promega Corporation, Madison, WI) was added to each well of the assay plates using Flying Reagent Dispenser (FRD, Aurora Discovery, San Diego, CA). After 1hr incubation at 37C and 5% CO2, the fluorescence signal was quantified using a ViewLux plate reader (PerkinElmer, Shelton, CT).
(In general: In qHTS, concentration-response curves come from the screen itself.)
Consider `C=CC(=O)OCCOC1C2CCC1C1CC=CC12` (stereo not given), for which the activity change, negative = cytotoxicity was 4.17% [at 19 µM] (inactive).

Turning to `CCCCCN=C(N)N/N=C/c1c[nH]c2ccc(OC)cc12`, the Potency is 29.8 µM (active).

In the case of `CCCC(=O)c1cc(O)c(O)cc1O`, the Potency was 51.4 µM (active).

`CC(C)C(=O)C(C)C`: the “activity change, negative = cytotoxicity” value was 9.04% (inactive).

For `CCOC(=O)OC(=O)OCC`, the “activity change, negative = cytotoxicity” value was 1.91% (inactive).

For `CCOC=C(C(=O)OCC)C(=O)OCC`, the “activity change, negative = cytotoxicity” value was -0.383% (inactive).

On to `CCN(CCC#N)c1ccc(N=Nc2ccc([N+](=O)[O-])cc2)cc1`, for which the “activity change, negative = cytotoxicity” value is -8.25% (inactive).

For `O=C1Cc2ccccc2C1`, the Potency is 68.6 µM (active).

As for `CC1(C)[C@H]2CC[C@]1(C)C(=O)C2`, the Potency was 61.1 µM (active).

Take `C1=CCCC1`: the “activity change, negative = cytotoxicity” value is 3.45% (inactive).

Take `CC(C)(C)c1ccc(OC2CCCCC2O)cc1` (stereo not given): the Potency was 61.1 µM (active).

With `Cn1ccnc1`, the “activity change, negative = cytotoxicity” value is 10.7% (inactive).

In the case of `Oc1ccc2c(c1)CCC2`, the “activity change, negative = cytotoxicity” value was -1.08% (inactive).

Consider `CCN(CC)c1ccc(N=Nc2ccccc2)cc1`, for which the Potency is 48.6 µM (active).

Consider `C1CCSC1`, for which the “activity change, negative = cytotoxicity” value is 5.8% (inactive).

For the compound `Cc1ccc(C2OC[C@@H]3OC(c4ccc(C)cc4)O[C@H]([C@H](O)CO)[C@@H]3O2)cc1` (stereo not given in full), the “activity change, negative = cytotoxicity” value is 9.13% (inactive).

Turning to `C=CC(C)(C)O`, the “activity change, negative = cytotoxicity” value was 2.33% (inactive).

As to `CCCCCCCCSCc1cc(C)c(O)c(CSCCCCCCCC)c1`, the Potency was 68.6 µM (active).

As to `O=C(c1ccccc1)c1ccc(Cl)cc1`, the Potency is 61.1 µM (active).

Turning to `NC(=O)c1ccccc1Cl`, the “activity change, negative = cytotoxicity” value is -0.312% (inactive).

Turning to `CC(C)(c1ccc(Oc2ccc(N)cc2)cc1)c1ccc(Oc2ccc(N)cc2)cc1`, the Potency is 48.6 µM (active).

As for `Nc1ccc(Cl)c([N+](=O)[O-])c1`, the Potency is 54.5 µM (active).

`CN[C@H]1CC[C@@H](c2ccc(Cl)c(Cl)c2)c2ccc(S(N)(=O)=O)cc21`: the Potency is 61.1 µM (active).

On to `CN(C[C@@H](CC[N+]12CCC(C3CCCCC3)(CC1)CC2)c1ccc(Cl)c(Cl)c1)C(=O)c1cc(C(F)(F)F)cc(C(F)(F)F)c1`, for which the Potency is 61.1 µM (active).

Take `COc1cc2ncnc(Nc3cccc(Cl)c3)c2cc1OC`: the activity change, negative = cytotoxicity was -12.4% [at 19 µM] (inactive).

For `CN1CC[C@H](c2c(O)cc(O)c3c(=O)cc(-c4ccccc4Cl)oc23)[C@H](O)C1`, the Potency was 0.0944 µM (active).

For `CCCCCCCC/C=C\CCCCCCCC(=O)N(CCO)CCO`, the Potency is 68.3 µM (active).

Regarding `Oc1cccc2c(O)cccc12`, the Potency was 54.5 µM (active).

For `Cc1cccc(C)c1C`, the “activity change, negative = cytotoxicity” value was 4.81% (inactive).

Turning to `COCCC(=O)OC`, the “activity change, negative = cytotoxicity” value was 0.859% (inactive).

Regarding `O=C1CCC(=O)N1`, the “activity change, negative = cytotoxicity” value is 14.1% (inactive).

`ClC(c1ccccc1)(c1ccccc1)c1ccccc1`: the “activity change, negative = cytotoxicity” value is -3.76% (inactive).

As for `O=C(O)CN(CCCN(CC(=O)O)CC(=O)O)CC(=O)O`, the Potency is 11.6 µM (active).

`Cc1cccc2c1ccc1ccccc12`: the “activity change, negative = cytotoxicity” value is 9.45% (inactive).

Take `O=C1OCc2ccccc21`: the “activity change, negative = cytotoxicity” value is -0.609% (inactive).

As for `CCCCCCCCOC(=O)c1cc(O)c(O)c(O)c1`, the Potency was 1.09 µM (active).

In the case of `CN(C/C=C/c1ccccc1)Cc1cccc2ccccc12`, the “activity change, negative = cytotoxicity” value is -0.795% [at 42.5 µM] (inactive).

Regarding `CC(=O)[C@]1(O)Cc2c(O)c3c(c(O)c2[C@@H](O[C@H]2C[C@H](N)[C@H](O)[C@H](C)O2)C1)C(=O)c1ccccc1C3=O`, the Potency is 11.9 µM (active).

Take `CCc1cccc(C)c1N(C(=O)CS(=O)(=O)O)C(C)COC` (stereo not given): the “activity change, negative = cytotoxicity” value is 4.55% (inactive).

`Nc1ccc(F)c([N+](=O)[O-])c1`: the “activity change, negative = cytotoxicity” value was -1.71% (inactive).
